The source of these data is publication PMC4081100, “A DNA-binding-site landscape and regulatory network analysis for NAC transcription factors in Arabidopsis thaliana”.

Assay in all cases: universal protein binding microarray (PBM); transcription factors of Arabidopsis thaliana; high values mean tight binding
One assay has as its target T1, GST-ANAC092(1-176) (Arabidopsis thaliana, UniProt Q9FKA0 1-176).
T1 sequence: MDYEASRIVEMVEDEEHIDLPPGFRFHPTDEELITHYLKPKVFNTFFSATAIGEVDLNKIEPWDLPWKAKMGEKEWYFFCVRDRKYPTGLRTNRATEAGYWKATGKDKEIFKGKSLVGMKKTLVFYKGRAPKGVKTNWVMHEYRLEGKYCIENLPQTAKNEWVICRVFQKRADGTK
Particulars: protein: recombinant; tags: GST; chain copies: 2; dsDNA, one strand shown. The essentials:
(§1)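 GST-tagged proteins (NAC-domain, full-length or DNA-binding-domain) were induced in cells, with zinc acetate supplied for zinc-finger proteins, then purified on glutathione–Sepharose 4B. Each was tested in duplicate at 200 to 500 nM final on custom all-10-mer Agilent 4 × 180K arrays rendered double-stranded by primer extension. The binding value is the normalised enrichment score (E-score) across gapped and ungapped 8-mers.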

For another assay, the target named is GST-NTL6(1-168) (Arabidopsis thaliana, UniProt Q9SCK6 1-168). Particulars: protein: recombinant; tags: GST; chain copies: 2; dsDNA, one strand shown. The method in brief: as §1
Sequence of GST-NTL6(1-168) (Q9SCK6 1-168): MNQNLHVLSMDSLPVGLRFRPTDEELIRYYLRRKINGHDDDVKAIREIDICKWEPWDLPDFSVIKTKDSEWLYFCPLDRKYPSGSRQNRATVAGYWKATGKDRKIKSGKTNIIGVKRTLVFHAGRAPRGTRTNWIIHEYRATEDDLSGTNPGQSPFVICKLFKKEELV
The next assay addresses T2, GST-ANAC019 NAC domain (Arabidopsis thaliana, UniProt Q9C932 14-162).
T2 sequence: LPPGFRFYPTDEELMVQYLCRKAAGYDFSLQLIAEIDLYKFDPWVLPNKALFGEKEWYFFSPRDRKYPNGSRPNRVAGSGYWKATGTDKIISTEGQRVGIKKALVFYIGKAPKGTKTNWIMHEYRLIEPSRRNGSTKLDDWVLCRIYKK
The conditions noted are these: protein: recombinant; tags: GST; chain copies: 2; dsDNA, one strand shown. The essentials:
as §1

Another assay has as its target T3, GST-ATAF1 NAC domain (Arabidopsis thaliana, UniProt Q39013 7-158).
T3 sequence: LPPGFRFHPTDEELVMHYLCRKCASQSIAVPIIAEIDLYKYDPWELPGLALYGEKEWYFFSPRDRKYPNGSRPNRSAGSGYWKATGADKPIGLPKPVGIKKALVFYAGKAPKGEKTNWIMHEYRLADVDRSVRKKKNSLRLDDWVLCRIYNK
The conditions noted are these: protein: recombinant; tags: GST; chain copies: 2; dsDNA, one strand shown. The essentials: as §1

Assay [1] deals with T4, GST-ANAC092(1-285) full length (Arabidopsis thaliana, UniProt Q9FKA0 1-285).
T4 sequence: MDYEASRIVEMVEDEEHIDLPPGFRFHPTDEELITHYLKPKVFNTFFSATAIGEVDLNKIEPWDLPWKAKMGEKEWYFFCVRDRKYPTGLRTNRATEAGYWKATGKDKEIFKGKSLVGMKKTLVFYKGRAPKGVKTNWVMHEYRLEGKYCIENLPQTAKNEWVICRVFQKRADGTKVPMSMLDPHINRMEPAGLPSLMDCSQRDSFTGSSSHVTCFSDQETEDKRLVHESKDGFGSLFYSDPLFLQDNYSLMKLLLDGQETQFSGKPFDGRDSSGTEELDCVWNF
Particulars: protein: recombinant; tags: GST; chain copies: 2; dsDNA, one strand shown. The essentials:
as §1

The target in the next assay is T5, GST-NAP(1-166) (Arabidopsis thaliana, UniProt O49255 1-166).
T5 sequence: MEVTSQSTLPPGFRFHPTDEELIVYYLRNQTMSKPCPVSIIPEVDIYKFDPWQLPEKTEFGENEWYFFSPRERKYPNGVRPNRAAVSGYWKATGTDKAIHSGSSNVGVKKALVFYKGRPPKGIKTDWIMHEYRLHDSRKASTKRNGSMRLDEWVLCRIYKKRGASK
Particulars: protein: recombinant; tags: GST; chain copies: 2; dsDNA, one strand shown. The method in brief:
as §1

In another assay the target is T6, GST-NTL8 NAC domain (Arabidopsis thaliana, UniProt Q9XIN7 14-156).
T6 sequence: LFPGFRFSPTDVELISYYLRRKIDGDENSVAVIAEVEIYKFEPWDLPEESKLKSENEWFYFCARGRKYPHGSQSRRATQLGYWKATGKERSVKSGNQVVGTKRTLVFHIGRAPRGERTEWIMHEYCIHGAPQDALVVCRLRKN
Particulars: protein: recombinant; tags: GST; chain copies: 2; dsDNA, one strand shown. The essentials:
as §1

Another assay deals with T7, GST-SND1(1-203) (Arabidopsis thaliana, UniProt Q9LPI7 1-203).
T7 sequence: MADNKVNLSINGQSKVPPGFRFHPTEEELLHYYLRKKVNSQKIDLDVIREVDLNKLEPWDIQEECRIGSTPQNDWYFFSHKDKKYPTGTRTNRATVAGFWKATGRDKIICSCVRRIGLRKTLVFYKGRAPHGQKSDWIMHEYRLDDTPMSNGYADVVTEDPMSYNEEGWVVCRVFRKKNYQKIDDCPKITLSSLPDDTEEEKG
Particulars: protein: recombinant; tags: GST; chain copies: 2; dsDNA, one strand shown. The essentials:
as §1

A further assay deals with T8, GST-VND3 NAC domain (Arabidopsis thaliana, UniProt Q9FH59 12-162).
T8 sequence: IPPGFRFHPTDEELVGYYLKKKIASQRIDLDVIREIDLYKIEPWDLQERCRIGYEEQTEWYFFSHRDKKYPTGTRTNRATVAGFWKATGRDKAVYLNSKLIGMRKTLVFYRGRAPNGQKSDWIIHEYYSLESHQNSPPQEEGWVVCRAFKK
The conditions noted are these: protein: recombinant; tags: GST; chain copies: 2; dsDNA, one strand shown. The essentials:
as §1

The target in the next assay is T9, GST-ANAC055(1-171) (Arabidopsis thaliana, UniProt Q9LDY8 1-171).
T9 sequence: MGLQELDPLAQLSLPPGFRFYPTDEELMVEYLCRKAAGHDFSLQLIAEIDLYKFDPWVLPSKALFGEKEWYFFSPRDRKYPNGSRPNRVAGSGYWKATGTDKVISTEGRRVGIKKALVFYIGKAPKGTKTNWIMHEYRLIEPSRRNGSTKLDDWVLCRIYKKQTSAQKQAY
The conditions noted are these: protein: recombinant; tags: GST; chain copies: 2; dsDNA, one strand shown. The method in brief: as §1

A further assay concerns the target T10, GST-NST2(1-184) (Arabidopsis thaliana, UniProt Q9M274 1-184).
T10 sequence: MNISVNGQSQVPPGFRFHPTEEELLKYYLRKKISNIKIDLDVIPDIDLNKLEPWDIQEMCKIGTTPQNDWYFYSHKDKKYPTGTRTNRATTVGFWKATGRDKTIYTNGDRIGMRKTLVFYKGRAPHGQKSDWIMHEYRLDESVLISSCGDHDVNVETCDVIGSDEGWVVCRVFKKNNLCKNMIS
The conditions noted are these: protein: recombinant; tags: GST; chain copies: 2; dsDNA, one strand shown. The method in brief:
as §1

Another assay concerns the target T11, GST-VND7 NAC domain (Arabidopsis thaliana, UniProt Q9C8W9 9-158).
T11 sequence: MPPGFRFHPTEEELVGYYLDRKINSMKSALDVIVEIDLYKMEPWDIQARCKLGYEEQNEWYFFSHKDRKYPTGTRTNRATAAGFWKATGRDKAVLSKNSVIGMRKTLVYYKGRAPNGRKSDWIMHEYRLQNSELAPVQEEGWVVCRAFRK
The conditions noted are these: protein: recombinant; tags: GST; chain copies: 2; dsDNA, one strand shown. The essentials: as §1

The next assay deals with GST-WRKY1(266-371) (Arabidopsis thaliana, UniProt Q9SI37 266-371). Particulars: protein: recombinant; tags: GST; dsDNA, one strand shown. The essentials: as §1
Sequence of GST-WRKY1(266-371) (Q9SI37 266-371): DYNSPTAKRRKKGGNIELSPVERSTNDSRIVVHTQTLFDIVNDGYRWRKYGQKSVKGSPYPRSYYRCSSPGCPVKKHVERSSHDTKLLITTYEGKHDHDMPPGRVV

Regarding AGGGAAAC, the binding signal is 0.0845 E-score with GST-ANAC092(1-176); 0.115 E-score with GST-NTL6(1-168); 0.0754 E-score in the assay with GST-ANAC019 NAC domain; 0.0887 E-score with GST-ATAF1 NAC domain; 0.071 E-score in [1]; 0.14 E-score in the assay with GST-NAP(1-166). The results for the binding signal with GST-NTL8 NAC domain, with GST-SND1(1-203) and in the assay with GST-VND3 NAC domain were 0.482 E-score, 0.0839 E-score and 0.0608 E-score, respectively.

ATTAAGTA: the binding signal worked out at 0.0822 E-score in the assay with GST-ANAC092(1-176); 0.441 E-score with GST-NTL6(1-168); 0.182 E-score with GST-ANAC055(1-171); 0.215 E-score with GST-ATAF1 NAC domain; 0.144 E-score in [1]; 0.231 E-score in the assay with GST-NST2(1-184). Also, the binding signal with GST-SND1(1-203) was determined as 0.267 E-score; with GST-VND3 NAC domain, 0.131 E-score.

GTCAAAAA: the binding signal in the assay with GST-ANAC092(1-176) came to 0.114 E-score; in the assay with GST-ANAC019 NAC domain, 0.0995 E-score; with GST-ATAF1 NAC domain it was 0.154 E-score; in assay [1], 0.0617 E-score; with GST-NST2(1-184), 0.121 E-score; with GST-NTL8 NAC domain it was 0.0654 E-score. For the same sequence, the binding signal in the assay with GST-SND1(1-203) worked out at 0.216 E-score; with GST-VND7 NAC domain, 0.0546 E-score; with GST-WRKY1(266-371) it was 0.442 E-score.

AAGTCATC: the binding signal amounted to 0.233 E-score with GST-NTL6(1-168); 0.0818 E-score in the assay with GST-ANAC055(1-171); 0.213 E-score in assay [1]; 0.0606 E-score with GST-NAP(1-166); 0.089 E-score in the assay with GST-NST2(1-184); 0.0978 E-score with GST-NTL8 NAC domain. Also, the binding signal worked out at 0.242 E-score in the assay with GST-SND1(1-203), 0.11 E-score in the assay with GST-VND7 NAC domain and 0.406 E-score with GST-WRKY1(266-371).

For ACGTTATC, the binding signal is 0.384 E-score with GST-ANAC092(1-176); 0.0511 E-score with GST-ANAC055(1-171); 0.17 E-score with GST-ATAF1 NAC domain; 0.431 E-score in assay [1]; 0.162 E-score with GST-NAP(1-166); 0.299 E-score with GST-NST2(1-184). Further, the binding signal is 0.423 E-score in the assay with GST-SND1(1-203) and 0.208 E-score with GST-VND3 NAC domain.

TGACTCAA: the binding signal in the assay with GST-NTL6(1-168) came out at 0.118 E-score; in the assay with GST-ATAF1 NAC domain it was 0.0764 E-score; in [1], 0.131 E-score; with GST-SND1(1-203) it was 0.0975 E-score; with GST-VND3 NAC domain it was 0.113 E-score; with GST-WRKY1(266-371), 0.419 E-score.

Turning to CTTGACTA, the binding signal was found to be 0.0925 E-score with GST-ANAC019 NAC domain; 0.0781 E-score with GST-ANAC055(1-171); 0.142 E-score with GST-ATAF1 NAC domain; 0.0888 E-score with GST-NST2(1-184); 0.0949 E-score with GST-NTL8 NAC domain; 0.0644 E-score in the assay with GST-SND1(1-203). For the same sequence, the binding signal with GST-VND3 NAC domain was 0.159 E-score; with GST-WRKY1(266-371), 0.462 E-score.
